The source made the active and inactive calls. Rule for the calls: active = hit-call score of the fitted dose curve at least 0.9, where 1 is the maximum; inactive = score below 0.9.

Chain of Hepatocyte nuclear factor 6 (Homo sapiens) (Q9UBC0 whole entry, looked up, the tested form may be a part): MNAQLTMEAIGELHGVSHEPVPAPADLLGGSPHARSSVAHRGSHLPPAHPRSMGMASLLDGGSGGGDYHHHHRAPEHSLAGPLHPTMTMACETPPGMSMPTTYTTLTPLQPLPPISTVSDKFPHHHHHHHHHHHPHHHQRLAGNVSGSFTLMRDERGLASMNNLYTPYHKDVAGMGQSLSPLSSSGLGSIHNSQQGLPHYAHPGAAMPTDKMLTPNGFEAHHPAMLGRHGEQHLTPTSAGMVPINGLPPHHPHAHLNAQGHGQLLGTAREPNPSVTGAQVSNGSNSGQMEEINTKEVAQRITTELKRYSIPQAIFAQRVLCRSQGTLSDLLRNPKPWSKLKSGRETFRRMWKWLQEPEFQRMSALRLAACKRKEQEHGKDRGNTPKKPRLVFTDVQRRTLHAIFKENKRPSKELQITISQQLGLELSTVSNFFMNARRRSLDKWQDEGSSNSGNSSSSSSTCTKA
Chain of Hypoxia-inducible factor 1-alpha (Homo sapiens) (Q16665 whole entry, looked up): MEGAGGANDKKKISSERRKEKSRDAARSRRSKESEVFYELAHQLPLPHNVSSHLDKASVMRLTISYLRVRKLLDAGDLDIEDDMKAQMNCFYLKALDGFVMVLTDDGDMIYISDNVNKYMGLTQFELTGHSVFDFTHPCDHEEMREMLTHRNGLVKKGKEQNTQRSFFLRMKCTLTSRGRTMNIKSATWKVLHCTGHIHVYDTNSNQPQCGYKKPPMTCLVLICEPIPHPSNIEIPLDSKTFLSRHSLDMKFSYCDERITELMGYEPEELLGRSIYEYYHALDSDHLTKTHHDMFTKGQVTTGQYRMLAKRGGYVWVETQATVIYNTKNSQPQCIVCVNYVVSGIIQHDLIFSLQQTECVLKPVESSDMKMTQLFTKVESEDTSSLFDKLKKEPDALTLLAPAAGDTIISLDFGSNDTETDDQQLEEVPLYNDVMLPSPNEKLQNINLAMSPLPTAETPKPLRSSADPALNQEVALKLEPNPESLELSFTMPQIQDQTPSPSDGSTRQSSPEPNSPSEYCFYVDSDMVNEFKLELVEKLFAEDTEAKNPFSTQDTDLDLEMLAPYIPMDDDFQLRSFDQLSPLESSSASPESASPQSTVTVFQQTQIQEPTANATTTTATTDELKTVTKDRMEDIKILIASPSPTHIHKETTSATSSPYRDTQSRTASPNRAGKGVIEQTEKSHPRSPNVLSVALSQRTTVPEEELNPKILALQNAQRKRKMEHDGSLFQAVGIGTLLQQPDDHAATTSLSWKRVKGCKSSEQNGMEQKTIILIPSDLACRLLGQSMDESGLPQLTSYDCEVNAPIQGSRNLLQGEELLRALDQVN

One test has as its target Hypoxia-inducible factor 1-alpha (Homo sapiens) (UniProt Q16665). Nature of the test: ATG_HIF1a_CIS: Attagene CIS-FACTORIAL HepG2 Assay for human Hypoxia Inducible Factor 1 (HIF1A) (AID 2282951). As to conditions: HepG2 Attagene cis-factorial HIF1a reporter transcription; actives raise or lower the signal. The essentials: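 Cis-element reporter constructs were transiently transfected into HepG2 cells, which were treated for 24 h; reporter RNA was reverse-transcribed, amplified, labelled and resolved by capillary electrophoresis.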
Regarding `O=C1CCCC(=O)O1`, the result was inactive.

Regarding `CCOc1ccc(N)c([N+](=O)[O-])c1`, the result was inactive.

Regarding `CCOC(=O)Cc1cccc2ccccc12`, the result was inactive.

Take `COC=O`: the compound was called inactive.

Consider `CCC(C)OC(=O)c1ccc(O)cc1` (stereo not drawn), for which the call was inactive.

With `N#[N+]c1ccc2c(S(=O)(=O)[O-])cccc2c1O`, the call was inactive.

`CCCCCCC1(C)CCC(=O)O1` (stereo not drawn): the compound was classed as inactive.

On to `Cc1cccc(C(=O)O)c1`, for which the result was inactive.

Regarding `CC/C=C\CCOC(=O)CCCCC`, the compound was classed as inactive.

Turning to `O=S1(=O)OC(c2ccc(O)cc2)(c2ccc(O)cc2)c2ccccc21`, the result was inactive.

In the case of `O=C1C(N(CO)C(=O)NCO)N(CO)C(=O)N1CO` (stereo not drawn), the compound was classed as inactive.

For `CC(CC=O)c1ccccc1` (stereo not drawn), the compound was called inactive.

Consider `CC(C)CCCC(C)CC=O` (stereo not drawn), for which the result was inactive.

As for `CCN(Cc1cccc(S(=O)(=O)O)c1)c1ccc(C(=C2C=CC(=[N+](CC)Cc3cccc(S(=O)(=O)[O-])c3)C=C2)c2ccccc2)cc1`, the compound was called inactive.

Take `CCO[Si](CCCN=C=O)(OCC)OCC`: the compound was called inactive.

With `Cc1ccc(C(C)(C)C)cc1`, the result was inactive.

As to `ON(Cc1ccccc1)Cc1ccccc1`, the compound was classed as inactive.

On to `CC1=CC[C@H](C(C)C)C=C1`, for which the result was inactive.

On to `CC(C)=CCC[C@H](C)CCO`, for which the compound was called inactive.

As to `COC(=O)c1c(C)cc(O)c(C)c1O`, the compound was classed as inactive.

In the case of `CCC(C)(C)C1CCCCC1OC(C)=O` (stereo not drawn), the outcome was inactive.

For `N#CCc1ccc(Cl)cc1Cl`, the compound was called inactive.

As to `CCN(CC#N)c1cccc(C)c1`, the result was inactive.

As for `CC(=O)OCc1ccco1`, the call was inactive.

As to `CC(C)(C)C(=O)CCc1ccc(Cl)cc1`, the outcome was inactive.

Take `C1=Cc2ccccc2C1`: the result was inactive.

Turning to `CCCCC/C=C\C/C=C\CCCCCCCC(=O)OC`, the compound was classed as inactive.

`C=C(C)[C@H]1CC=C(C)CC1`: the compound was called inactive.

Turning to `N[C@H]1C(O)O[C@H](CO)[C@H](O)[C@@H]1O` (stereo partly drawn), the compound was called inactive.

The next test concerns the target Hepatocyte nuclear factor 6 (Homo sapiens) (UniProt Q9UBC0). The test can be described thus: ATG_HNF6_CIS: Attagene CIS-FACTORIAL HepG2 Assay for human Hepatocyte Nuclear Factor 6 (HNF6) (AID 2282952). As to conditions: HepG2 Attagene cis-factorial HNF6 reporter transcription; actives raise or lower the signal. The essentials:
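Using cis-element reporters in HepG2 liver cells, the assay tracks endogenous factor-driven transcription 24 h post-dosing. Signal comes from 6-FAM-labelled, HpaI-digested RT-PCR fragments, with gain or loss scored against DMSO.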
For the compound `C=CC(=O)NC(C)(C)CS(=O)(=O)O`, the outcome was inactive.

Turning to `O=C1CCCC(=O)O1`, the result was inactive.

On to `Cc1c(C)c([N+](=O)[O-])c(C(C)(C)C)c([N+](=O)[O-])c1C`, for which the outcome was inactive.

Turning to `CCOc1ccc(N)c([N+](=O)[O-])c1`, the call was inactive.

Consider `CCOC(=O)Cc1cccc2ccccc12`, for which the compound was called inactive.

Regarding `C[C@]12C=CC(=O)C=C1CC[C@@H]1[C@@H]2[C@@H](O)C[C@@]2(C)[C@H]1CC[C@]2(O)C(=O)CO`, the compound was classed as inactive.

With `CC1=CC[C@H]2C[C@@H]1C2(C)C`, the result was inactive.

Consider `N#[N+]c1ccc2c(S(=O)(=O)[O-])cccc2c1O`, for which the call was inactive.

Regarding `Cc1cc(C)c(C)c(O)c1`, the compound was called inactive.

Turning to `CCCCCCC1(C)CCC(=O)O1` (stereo not drawn), the outcome was inactive.

Regarding `Cc1cccc(C(=O)O)c1`, the compound was called inactive.

As to `C=CC(C)(CCC=C(C)C)OC(=O)CC(C)C` (stereo not drawn), the outcome was inactive.

For the compound `CC/C=C\CCOC(=O)CCCCC`, the result was inactive.

For the compound `O=S1(=O)OC(c2ccc(O)cc2)(c2ccc(O)cc2)c2ccccc21`, the compound was classed as inactive.

Turning to `O=C1C(N(CO)C(=O)NCO)N(CO)C(=O)N1CO` (stereo not drawn), the result was inactive.

For the compound `CC(CC=O)c1ccccc1` (stereo not drawn), the result was inactive.

In the case of `CC(C)CCCC(C)CC=O` (stereo not drawn), the call was inactive.

On to `CCO[Si](CCCN=C=O)(OCC)OCC`, for which the compound was classed as inactive.

In the case of `O=S(=O)(Oc1ccc(Cl)cc1Cl)c1ccccc1`, the result was inactive.

On to `Cc1ccc(C(C)(C)C)cc1`, for which the call was inactive.

As for `ON(Cc1ccccc1)Cc1ccccc1`, the compound was called inactive.

On to `CC1=CC[C@H](C(C)C)C=C1`, for which the compound was classed as inactive.

Consider `CC(C)=CCC[C@H](C)CCO`, for which the call was inactive.

Turning to `COC(=O)c1c(C)cc(O)c(C)c1O`, the result was inactive.

With `CCC(C)(C)C1CCCCC1OC(C)=O` (stereo not drawn), the outcome was inactive.

With `O=CN1CCCCC1`, the compound was called inactive.

`CCN(CC#N)c1cccc(C)c1`: the call was inactive.

On to `CC(=O)OCc1ccco1`, for which the call was inactive.

Take `NC(=O)OCC(COC(N)=O)c1ccccc1`: the outcome was inactive.

Consider `COC(=O)/C=C\C(=O)O`, for which the result was inactive.

With `C1=Cc2ccccc2C1`, the call was inactive.

On to `O=C1CCC(=O)N1Cl`, for which the call was inactive.

With `C=C(C)[C@H]1CC=C(C)CC1`, the outcome was inactive.

On to `N[C@H]1C(O)O[C@H](CO)[C@H](O)[C@@H]1O` (stereo partly drawn), for which the outcome was inactive.

(Values after PubChem BioAssay (EPA / NIEHS).)
